# Screens: PubChem, National Center for Advancing Translational Sciences (NCATS)
# TDP1 cell noCPT – qHTS for Inhibitors of human tyrosyl-DNA phosphodiesterase 1 (TDP1): qHTS in cells in absence of CPT; DT40 Tdp1-/- hTDP1 cells, no CPT, ATP luminescence, 48 h; Potency, µM (top dose mostly 46.2 µM), for the others: at the highest dose activity change, negative = growth inhibition, usual class: inhibitors; AID 686978, 2013; 420,000 tested, 15% active; note: potency is the fitted concentration of half-maximal effect; nearly all actives have a fitted effect of over 55% in size
#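 Camptothecin absent (DMSO only). Human TDP1-complemented DT40 knockout cells, 400 cells/well, 37 °C for minimum 48 hr; ATP measured via CellTiter-Glo, 30 min dark incubation, luminescence.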
# TDP1 cell CPT – growth inhibition of DT40 Tdp1-/-;hTDP1 cells with camptothecin (screen for TDP1 inhibitors). Potency, µM (doses to about 46.2 µM), for inactives: at the top dose activity change, negative = growth inhibition, usual class: inhibitors. 420,000 tested, 12% active. chicken DT40 Tdp1-/-;hTDP1 cells + 20 nM CPT, ATP luminescence, 48 h; note: potency is the fitted concentration of half-maximal effect; nearly all actives have a fitted effect of over 55% in size
#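 Cell growth measured by CellTiter-Glo luminescence after a minimum 48 h, 37 C compound exposure with 20 nM CPT in Tdp1-knockout DT40 cells stably expressing hTDP1, seeded 400/well; qHTS titration format.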
# Giardia killer – kills Giardia lamblia | Giardia lamblia trophozoite viability | AID 540267 | activity change, % at 7.66 µM, hits read low | 340,000 tested, 0.15% active; in the data active = activity change below about -80%; inconclusive = between about -30% and that limit;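 note: parasites exposed to compound for two days anaerobically before the ATP read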
#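 Trophozoite viability was measured as ATP-dependent luminescence, read 15-30 min after reagent addition. Before that, parasites at 100 cells/well were exposed to compounds for 48 h, anaerobically, at 37 deg C.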
# IL1B secr inh – blocks inflammasome-driven IL-1 beta release. activity change, % at 57.5 µM. 360,000 tested, 4.7% active. THP-1 LPS/ATP IL-1B secretion, AlphaLISA, 16 h; hits give low values. AID 743279; in the data active = activity change below about -50%; inconclusive = mostly about -30% to -49%
#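 THP-1 cells pretreated 1 hr with compounds (up to 57.5 uM final), then stimulated with LPS (250 ng/mL final) plus ATP (1.25 mM final); secreted IL-1B measured by AlphaLISA after 16 hr, decreased signal indicating inhibition.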
# ELG1 DNA repair – inhibitors of ELG1-dependent DNA repair in HEK293T cells; HEK293T ELG1-luciferase reporter, luminescence, 16 h; DNA damage induced by 5-fluorouridine; Potency, µM (doses to about 46.1 µM), for the others: at the highest dose activity change, negative = inhibition, hits mostly inhibitors; 330,000 tested, 2.3% active; AID 504467; note: potency is the fitted concentration of half-maximal effect; nearly all actives have a fitted effect of over 55% in size
#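 5-Fluorouridine DNA damage + compound/DMSO, 2,000 cells/well, 16 h, 37 °C/5% CO2. ONE-Glo, 30 min RT, luminescence. Readout = decrease in reporter signal.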
# TDP1 inh – blocks human tyrosyl-DNA phosphodiesterase 1. Q9NUW8. Potency, µM (highest dose often 130 µM), without a hit: at the top dose activity change, negative = inhibition, most hits filed as inhibitors. 350,000 tested, 0.28% active. recombinant TDP1, AlphaScreen DNA substrate cleavage. AID 485290; note: potency is the fitted concentration of half-maximal effect; nearly all actives have a fitted effect of over 40% in size
# Target sequence (Q9NUW8 whole entry, looked up): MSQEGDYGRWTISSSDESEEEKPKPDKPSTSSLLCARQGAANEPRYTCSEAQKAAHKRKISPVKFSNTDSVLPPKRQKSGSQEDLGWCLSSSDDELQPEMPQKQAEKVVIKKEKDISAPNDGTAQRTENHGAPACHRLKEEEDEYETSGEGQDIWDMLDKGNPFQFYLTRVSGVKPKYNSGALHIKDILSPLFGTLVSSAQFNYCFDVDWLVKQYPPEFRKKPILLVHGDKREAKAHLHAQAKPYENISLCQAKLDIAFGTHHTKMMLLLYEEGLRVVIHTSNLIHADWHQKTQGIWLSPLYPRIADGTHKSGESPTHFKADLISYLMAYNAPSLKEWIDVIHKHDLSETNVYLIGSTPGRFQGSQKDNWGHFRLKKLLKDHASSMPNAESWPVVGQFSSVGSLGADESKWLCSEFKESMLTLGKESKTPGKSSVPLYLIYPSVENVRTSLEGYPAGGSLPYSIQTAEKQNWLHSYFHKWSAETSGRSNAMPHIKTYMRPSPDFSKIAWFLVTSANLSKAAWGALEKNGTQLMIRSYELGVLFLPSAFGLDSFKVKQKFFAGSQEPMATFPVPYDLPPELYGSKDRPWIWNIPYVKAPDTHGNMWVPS
#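 Tdp1 1 nM final; 15 min RT w/ cpd; substrate 15 nM, 5 min; beads 10 ug/ml, 10 min; AlphaScreen read. Neg ctrl: no enzyme.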
# Starred values were filed as active, the others as inactive; ? = inconclusive; nt = no result given; [ ] = remark or other dose. Shown are actives, neighbours in structure and some others; about 19% of the full set was active somewhere. Unless noted, calls come from the whole dose curve; as a rule, active = well fitted curve in the direction sought with a large enough effect; inconclusive = small, poorly fitted or top-dose-only effect, or another doubt; inactive = no such curve, though single readings can be large; an effect the other way counts as inactive or inconclusive. % is set by controls: 0 for no effect and ±100 for the full control effect.
SMILES,TDP1 cell noCPT,TDP1 cell CPT,Giardia killer,IL1B secr inh,ELG1 DNA repair,TDP1 inh
COc1ccccc1N1CCN(C(=O)CSc2nc3ccccc3nc2Cc2ccc(F)cc2)CC1,?,?,nt,nt,nt,2.7%
Nc1nnnn1/N=C/c1cccc(OCc2ccccc2Cl)c1,?,25.9µM*,-17.5,25.2,?,0.0%
Cc1cccc(-c2nc(CS(=O)CC(=O)NC3CCCCC3)c(C)o2)c1 (stereo not given),-19.9%,-21.4%,0.2,-3.1,-2.4%,4.4%
O=[N+]([O-])c1ccc(C=C2c3ccccc3-c3ccccc32)cc1,17.8µM*,-24.1%,nt,nt,nt,nt
CCCn1c(SCC(=O)Nc2ccccc2-c2ccccc2)nnc1-c1ccoc1C,10.3µM*,16.4µM*,6.4,-27.5,?,7.7%
O=C(c1ccccc1-n1cccn1)N1CCOc2ccc(CN3CCOCC3)cc2C1,-22.2%,12.4%[9.04 µM],nt,nt,nt,nt
CC(C)C(=O)NC(c1ccccc1)c1cc([N+](=O)[O-])c2cccnc2c1O (stereo not given),?,18.4µM*,-12.9,34.1,?,10.8%
COc1ccc(OC)c(C(=O)NC2CC(C)(C)Cc3c2cnn3-c2ccccc2)c1 (stereo not given),?,?,-17.8,-4.0,?,1.6%
CC(Oc1ccc(Cl)cc1Cl)c1nc(-c2ccc(NC(=O)c3ccco3)cc2)no1 (stereo not given),16.4µM*,23.1µM*,16.1,-10.5,?,1.0%
Cc1ccc(C)c(N2CCN(S(=O)(=O)c3ccc(-c4cnc(C5CC5)o4)cc3)CC2)c1,9.2µM*,14.6µM*,nt,nt,nt,-1.2%
COC(C(=O)Nc1ccnn1C1CCN(C(=O)c2ccc(C)cc2)CC1)c1ccccc1 (stereo not given),2.4%,-12.7%,14.3,11.5,2.0%,4.8%
CCc1ccc(NC(=O)COC(=O)c2ccccc2OCC(=O)N(C)C)cc1,-0.3%,2.8%,nt,nt,nt,nt
O=C(CSc1ncnc2ccccc12)NCCc1ccccc1,-8.2%,-2.1%,14.1,-21.0,13.4%,-1.2%
O=C(Nc1c(C(=O)Nc2cccc(C(F)(F)F)c2)oc2ccccc12)c1cc(=O)c2ccccc2o1,?,4.11µM*,nt,nt,nt,4.9%
O=C(c1ccc(S(=O)(=O)NCc2ccco2)cc1)N1CCCC1,-0.9%,-18.7%,-1.4,-6.0,12.5%,6.5%
CCC(C(=O)NC1CCCCC1)n1nc(C)c2sc3ccccc3c2c1=O (stereo not given),9.2µM*,10.3µM*,nt,nt,nt,8.6%
N=c1sccn1CC(=O)NC(c1ccccc1)c1ccccc1,?,?,28.6,-52.0*,6.4%,5.4%
CCOc1ccc(NC(=O)c2sc3nc4n(c(=O)c3c2C)CCCC4)cc1,13µM*,20.6µM*,nt,nt,nt,11.7%
Cc1nsc2nc3c(F)c(F)c(F)c(F)c3cc12,?,?,11.1,-96.7*,28.3%,nt
CCCCOc1ccc(-c2nnn(CC(=O)NCc3ccco3)n2)cc1,4.61µM*,4.61µM*,9.8,30.0,?,-1.0%
CCn1cnc2sc(C(=O)N(Cc3ccc(N(C)C)cc3)Cc3ccco3)c(C)c2c1=O,?,?,-26.1,-75.9*,?,8.3%
CCCCNc1c(-c2ccc(-c3ccc(C(C)=O)cc3)c(OC)c2)nc2cnccn12,?,10.3µM*,22.1,-0.4,9.2µM*,nt
O=C(/C=C/c1ccc2c(c1)OCO2)N1CCOCC1,-5.5%,-11.0%,-24.1,8.6,?,5.3%
COc1ccc(Cn2ccc3nc(C)c(C(=O)NCc4ccc(F)cc4)cc3c2=O)cc1,?,-27.0%,nt,nt,nt,7.1%
Cn1c(-c2ccccc2)c(Sc2ccccc2)c2cc(-c3ccc4cc[nH]c4c3)ccc21,23.1µM*,?,nt,35.3,nt,nt
